Data reported in PubChem BioAssay (NCI).
About 83,000 compounds went through this panel and 20% of them were active in at least one assay; those are over-represented in the sample as a whole.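 Negative percent growth values reflect cell death: -40 means 40% of the cells present at the start died, and -100 means all died.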 Calls of active or inactive are those of the source. The calls were made as follows: active = growth percent below 10; inactive = the rest.

Columns and labels:
Assay in all cases: NCI-60 one-dose screen, 48 h (100 = growth as untreated, 0 = no growth, -100 = all killed)
Conditions in all cases: 10 µM unless noted
NCI-H23 lung = tested on: NCI-H23 lung
NCI-H226 lung = tested on: NCI-H226 lung
NCI-H322M lung = tested on: NCI-H322M lung
HOP-62 NSCLC = tested on: HOP-62 NSCLC
NCI-H460 lung = tested on: NCI-H460 lung
NCI-H522 lung = tested on: NCI-H522 lung
A549/ATCC NSCLC = tested on: A549/ATCC NSCLC
786-0 renal = tested on: 786-0 renal
DU-145 prostate = tested on: DU-145 prostate
K-562 leukemia = tested on: K-562 leukemia
MALME-3M melanoma = tested on: MALME-3M melanoma
MDA-MB-231 breast = tested on: MDA-MB-231 breast
RXF 393 renal = tested on: RXF 393 renal
SF-268 CNS = tested on: SF-268 CNS
SF-295 CNS = tested on: SF-295 CNS
SF-539 CNS = tested on: SF-539 CNS
UACC-257 melanoma = tested on: UACC-257 melanoma
M14 melanoma = tested on: M14 melanoma
COLO 205 colon = tested on: COLO 205 colon

Measured: growth

O=C(Nc1ccncc1)C(=O)c1cn(S(=O)(=O)c2cccc(Cl)c2F)c2ccccc12
inactive: NCI-H23 lung 63.7% | NCI-H226 lung 75% | NCI-H322M lung 96.7% | HOP-62 NSCLC 89.6% | NCI-H460 lung 90% | NCI-H522 lung 35.2% | A549/ATCC NSCLC 82.8% | 786-0 renal 77.3% | DU-145 prostate 96.9% | K-562 leukemia 23.9% | MALME-3M melanoma 53.7% | MDA-MB-231 breast 78.2% | RXF 393 renal 92.5% | SF-268 CNS 80.6% | SF-295 CNS 67.9% | SF-539 CNS 83.2% | UACC-257 melanoma 89.6% | M14 melanoma 59.2%

Oc1ccc(-c2nnc3c4[nH]ccc4ncn23)cc1
inactive: NCI-H23 lung 91.5% | NCI-H226 lung 100% | NCI-H322M lung 98.2% | HOP-62 NSCLC 100% | NCI-H460 lung 90.1% | NCI-H522 lung 81.5% | A549/ATCC NSCLC 93.7% | 786-0 renal 95.6% | DU-145 prostate 97.2% | K-562 leukemia 98.4% | MALME-3M melanoma 94.5% | MDA-MB-231 breast 92% | RXF 393 renal 113% | SF-268 CNS 103% | SF-295 CNS 101% | SF-539 CNS 101% | UACC-257 melanoma 117% | M14 melanoma 104%

CCOC(=O)Nc1ccc2nc(N3CCCCCC3)sc2c1
inactive: NCI-H23 lung 47.9% | NCI-H226 lung 54.3% | NCI-H322M lung 46.2% | HOP-62 NSCLC 33.2% | NCI-H460 lung 17.1% | A549/ATCC NSCLC 32% | 786-0 renal 40.2% | DU-145 prostate 22.4% | MALME-3M melanoma 38.9% | RXF 393 renal 14.4% | SF-268 CNS 49% | SF-295 CNS 23.5% | UACC-257 melanoma 64.3% | M14 melanoma 19.5%
active: NCI-H522 lung -12.7% | COLO 205 colon -7.85% | SF-539 CNS -1.3%

Cc1ccccc1C1CC(=O)c2ccccc2C1C (centres undefined)
inactive: NCI-H23 lung 100% | NCI-H226 lung 103% | NCI-H322M lung 114% | HOP-62 NSCLC 104% | NCI-H460 lung 108% | NCI-H522 lung 97.1% | A549/ATCC NSCLC 89.9% | 786-0 renal 102% | DU-145 prostate 109% | K-562 leukemia 97.3% | MALME-3M melanoma 125% | MDA-MB-231 breast 105% | RXF 393 renal 109% | SF-268 CNS 101% | SF-295 CNS 96.3% | SF-539 CNS 93% | UACC-257 melanoma 103% | M14 melanoma 90.6%

CC(C)(C)c1nn(-c2ccccc2)c2c1C(=O)CSC(c1ccccc1Cl)N2 (centres undefined)
active: COLO 205 colon 2.17% | RXF 393 renal -10.4% | SF-295 CNS -13.4%
inactive: NCI-H23 lung 38.3% | NCI-H226 lung 36.4% | NCI-H322M lung 35.1% | HOP-62 NSCLC 27.6% | NCI-H460 lung 22.4% | NCI-H522 lung 11.7% | A549/ATCC NSCLC 39.8% | 786-0 renal 25.7% | DU-145 prostate 26.7% | MALME-3M melanoma 53.5% | MDA-MB-231 breast 66% | SF-268 CNS 50.4% | SF-539 CNS 15.7% | UACC-257 melanoma 77.4% | M14 melanoma 11.2%

Nc1ccc(C2=NNC(=O)Cc3cc4c(cc32)OCCO4)cc1Cl
inactive: NCI-H23 lung 20.9% | NCI-H226 lung 68.5% | NCI-H322M lung 61.1% | HOP-62 NSCLC 46% | NCI-H460 lung 10.6% | A549/ATCC NSCLC 40.3% | 786-0 renal 54.3% | COLO 205 colon 26.9% | DU-145 prostate 67.5% | MALME-3M melanoma 40.9% | MDA-MB-231 breast 61.4% | RXF 393 renal 49.9% | SF-268 CNS 59.7% | SF-295 CNS 15.9% | SF-539 CNS 49.4% | UACC-257 melanoma 72.7% | M14 melanoma 16.8%

O=S1(=O)NCCCN1CCNc1nccc(-c2c(-c3cccc(O)c3)nc3sccn23)n1
active: M14 melanoma 7.6%
inactive: NCI-H23 lung 83.7% | NCI-H226 lung 84.9% | NCI-H322M lung 85.1% | HOP-62 NSCLC 118% | NCI-H460 lung 67.1% | A549/ATCC NSCLC 124% | 786-0 renal 59.3% | COLO 205 colon 32.6% | DU-145 prostate 74.2% | MALME-3M melanoma 17.3% | MDA-MB-231 breast 50.7% | RXF 393 renal 64.3% | SF-268 CNS 81.3% | SF-295 CNS 112% | SF-539 CNS 70.3% | UACC-257 melanoma 39.9%

O=C(N/N=C/c1ccc([N+](=O)[O-])cc1)c1ccccc1Nc1ccnc(C(F)(F)F)c1
inactive: NCI-H23 lung 62.3% | NCI-H226 lung 70.8% | NCI-H322M lung 83.3% | HOP-62 NSCLC 48.8% | NCI-H460 lung 94.3% | A549/ATCC NSCLC 82% | 786-0 renal 81.8% | COLO 205 colon 103% | DU-145 prostate 98.6% | K-562 leukemia 78% | MALME-3M melanoma 86% | MDA-MB-231 breast 70.4% | RXF 393 renal 91.7% | SF-268 CNS 86.2% | SF-295 CNS 83.8% | SF-539 CNS 84.3% | UACC-257 melanoma 79.4% | M14 melanoma 101%

CCCCn1cnc2c(SCc3ccc([N+](=O)[O-])cc3)nc(N)nc21
inactive: NCI-H23 lung 96.5% | NCI-H226 lung 85.6% | NCI-H322M lung 112% | HOP-62 NSCLC 95.2% | NCI-H460 lung 108% | A549/ATCC NSCLC 90.6% | 786-0 renal 79.5% | COLO 205 colon 105% | DU-145 prostate 123% | K-562 leukemia 59.8% | MALME-3M melanoma 130% | MDA-MB-231 breast 82.3% | RXF 393 renal 106% | SF-268 CNS 84.4% | SF-295 CNS 122% | SF-539 CNS 94.7% | UACC-257 melanoma 97.5% | M14 melanoma 106%
